Data reported in ChEMBL document CHEMBL1961873, “Compounds: GSK PKIS; Assays: Nanosyn kinase panel” (2012).

How the values were obtained:
[1] = target: High affinity nerve growth factor receptor (Homo sapiens) (UniProt P04629); conditions: at 1 µM;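 also: each value is the mean percent inhibition of TRKA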
[2] = target: BDNF/NT-3 growth factors receptor (Homo sapiens) (UniProt Q16620); conditions: at 0.1 µM
[3] = target: BDNF/NT-3 growth factors receptor (Homo sapiens) (UniProt Q16620); conditions: at 1 µM
[4] = target: NT-3 growth factor receptor (Homo sapiens) (UniProt Q16288); conditions: at 0.1 µM
Sequence of NT-3 growth factor receptor (Homo sapiens) (Q16288 32-839 limits assumed): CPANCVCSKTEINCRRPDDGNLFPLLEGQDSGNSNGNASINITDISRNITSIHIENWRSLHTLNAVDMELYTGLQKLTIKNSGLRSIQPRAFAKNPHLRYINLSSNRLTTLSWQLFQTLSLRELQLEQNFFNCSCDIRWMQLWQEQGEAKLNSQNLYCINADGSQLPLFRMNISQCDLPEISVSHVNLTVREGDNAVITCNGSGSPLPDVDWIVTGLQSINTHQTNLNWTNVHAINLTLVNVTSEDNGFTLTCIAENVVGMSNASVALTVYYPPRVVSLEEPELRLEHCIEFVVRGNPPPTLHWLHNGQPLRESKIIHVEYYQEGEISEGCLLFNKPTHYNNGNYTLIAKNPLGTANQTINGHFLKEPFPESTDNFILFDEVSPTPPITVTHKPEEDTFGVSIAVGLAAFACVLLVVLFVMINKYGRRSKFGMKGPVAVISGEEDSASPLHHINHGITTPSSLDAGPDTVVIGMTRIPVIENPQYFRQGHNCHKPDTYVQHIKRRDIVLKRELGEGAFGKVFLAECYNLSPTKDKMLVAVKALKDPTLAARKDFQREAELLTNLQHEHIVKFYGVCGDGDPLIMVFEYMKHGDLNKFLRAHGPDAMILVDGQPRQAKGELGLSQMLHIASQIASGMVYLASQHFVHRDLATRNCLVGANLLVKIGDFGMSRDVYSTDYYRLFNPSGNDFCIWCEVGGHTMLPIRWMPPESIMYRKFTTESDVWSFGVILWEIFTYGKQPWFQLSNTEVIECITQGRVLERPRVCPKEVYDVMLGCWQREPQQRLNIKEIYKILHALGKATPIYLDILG

[5] = target: NT-3 growth factor receptor (Homo sapiens) (UniProt Q16288); conditions: at 1 µM
[6] = target: T1, Tyrosine-protein kinase TXK (Homo sapiens) (UniProt P42681); conditions: at 0.1 µM
T1 sequence (whole entry): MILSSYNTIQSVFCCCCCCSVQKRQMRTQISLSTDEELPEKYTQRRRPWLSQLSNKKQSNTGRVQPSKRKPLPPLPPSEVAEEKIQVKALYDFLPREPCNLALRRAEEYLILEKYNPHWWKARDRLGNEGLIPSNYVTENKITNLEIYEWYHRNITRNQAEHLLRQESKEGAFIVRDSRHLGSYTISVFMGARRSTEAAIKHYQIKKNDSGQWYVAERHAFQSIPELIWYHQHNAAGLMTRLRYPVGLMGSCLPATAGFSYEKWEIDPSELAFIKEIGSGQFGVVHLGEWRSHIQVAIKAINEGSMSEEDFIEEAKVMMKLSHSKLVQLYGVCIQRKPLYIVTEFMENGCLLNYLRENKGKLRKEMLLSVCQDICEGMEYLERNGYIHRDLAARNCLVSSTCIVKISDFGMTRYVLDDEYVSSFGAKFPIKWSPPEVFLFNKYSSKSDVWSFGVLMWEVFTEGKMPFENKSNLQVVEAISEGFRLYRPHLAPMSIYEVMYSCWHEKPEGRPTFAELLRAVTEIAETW

[7] = target: T1, Tyrosine-protein kinase TXK (Homo sapiens); conditions: at 1 µM
[8] = target: Non-receptor tyrosine-protein kinase TYK2 (Homo sapiens) (UniProt P29597); conditions: at 0.1 µM;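 also: each value is a mean of the inhibition readings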
[9] = target: T2, Dual specificity protein kinase TTK (Homo sapiens) (UniProt P33981); conditions: at 1 µM;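 also: reported figures are mean TTK inhibition at 1 µM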
T2 sequence (whole entry): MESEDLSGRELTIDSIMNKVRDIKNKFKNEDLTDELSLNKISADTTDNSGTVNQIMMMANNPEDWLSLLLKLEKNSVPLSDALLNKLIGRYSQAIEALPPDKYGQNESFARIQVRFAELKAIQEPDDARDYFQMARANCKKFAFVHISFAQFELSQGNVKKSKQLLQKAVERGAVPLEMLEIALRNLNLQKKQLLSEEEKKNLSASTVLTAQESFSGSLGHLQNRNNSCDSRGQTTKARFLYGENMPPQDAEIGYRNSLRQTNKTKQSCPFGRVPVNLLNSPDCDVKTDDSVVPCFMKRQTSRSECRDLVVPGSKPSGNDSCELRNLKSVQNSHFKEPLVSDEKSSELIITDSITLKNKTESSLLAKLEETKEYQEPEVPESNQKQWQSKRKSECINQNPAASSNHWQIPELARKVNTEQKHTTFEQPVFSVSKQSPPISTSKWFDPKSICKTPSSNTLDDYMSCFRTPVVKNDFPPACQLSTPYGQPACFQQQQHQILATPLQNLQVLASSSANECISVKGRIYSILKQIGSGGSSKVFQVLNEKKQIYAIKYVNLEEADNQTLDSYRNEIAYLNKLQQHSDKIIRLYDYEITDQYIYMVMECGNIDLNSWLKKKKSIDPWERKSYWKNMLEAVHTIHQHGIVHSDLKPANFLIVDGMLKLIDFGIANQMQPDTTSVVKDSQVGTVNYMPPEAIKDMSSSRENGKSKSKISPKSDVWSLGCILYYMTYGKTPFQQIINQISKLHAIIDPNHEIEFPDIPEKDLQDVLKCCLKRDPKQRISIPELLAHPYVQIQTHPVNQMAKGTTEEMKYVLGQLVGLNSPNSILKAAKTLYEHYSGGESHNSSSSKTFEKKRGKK

[10] = target: T3, Aurora kinase A (Homo sapiens) (UniProt O14965); conditions: at 0.1 µM
T3 sequence (whole entry): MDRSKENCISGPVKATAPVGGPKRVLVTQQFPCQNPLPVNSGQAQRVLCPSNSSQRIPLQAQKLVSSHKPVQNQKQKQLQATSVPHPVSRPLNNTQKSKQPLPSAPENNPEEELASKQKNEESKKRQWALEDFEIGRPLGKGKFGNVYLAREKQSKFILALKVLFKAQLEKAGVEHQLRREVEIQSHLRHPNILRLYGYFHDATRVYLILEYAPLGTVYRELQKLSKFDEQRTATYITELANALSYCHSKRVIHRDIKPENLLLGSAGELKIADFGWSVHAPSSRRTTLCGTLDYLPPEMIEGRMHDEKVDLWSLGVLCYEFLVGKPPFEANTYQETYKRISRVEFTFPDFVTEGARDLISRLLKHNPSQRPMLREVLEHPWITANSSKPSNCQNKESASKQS

[11] = target: T3, Aurora kinase A (Homo sapiens); conditions: at 1 µM
[12] = target: Aurora kinase B (Homo sapiens) (UniProt Q96GD4); conditions: at 0.1 µM
Sequence of Aurora kinase B (Homo sapiens) (Q96GD4 whole entry): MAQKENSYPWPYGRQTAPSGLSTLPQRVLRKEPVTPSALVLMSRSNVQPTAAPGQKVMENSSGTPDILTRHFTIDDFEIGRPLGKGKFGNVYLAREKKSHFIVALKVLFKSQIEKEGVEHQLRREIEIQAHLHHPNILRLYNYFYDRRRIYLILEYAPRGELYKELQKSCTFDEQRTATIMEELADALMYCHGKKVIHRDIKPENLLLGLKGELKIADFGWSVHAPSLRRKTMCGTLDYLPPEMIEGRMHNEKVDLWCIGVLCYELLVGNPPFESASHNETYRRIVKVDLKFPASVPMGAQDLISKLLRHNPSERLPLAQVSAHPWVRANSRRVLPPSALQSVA

[13] = target: Aurora kinase B (Homo sapiens) (UniProt Q96GD4); conditions: at 1 µM
[14] = target: T4, Aurora kinase C (Homo sapiens) (UniProt Q9UQB9); conditions: at 0.1 µM
T4 sequence (whole entry): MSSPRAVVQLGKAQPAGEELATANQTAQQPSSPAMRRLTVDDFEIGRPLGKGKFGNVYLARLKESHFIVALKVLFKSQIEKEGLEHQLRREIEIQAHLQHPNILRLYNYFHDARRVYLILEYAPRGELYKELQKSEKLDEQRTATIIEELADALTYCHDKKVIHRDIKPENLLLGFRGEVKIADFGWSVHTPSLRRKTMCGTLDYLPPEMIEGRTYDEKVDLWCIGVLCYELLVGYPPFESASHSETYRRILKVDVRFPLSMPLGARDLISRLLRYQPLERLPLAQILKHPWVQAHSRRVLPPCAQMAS

[15] = target: T4, Aurora kinase C (Homo sapiens); conditions: at 1 µM
[16] = target: Serine/threonine-protein kinase 10 (Homo sapiens) (UniProt O94804); conditions: at 0.1 µM
Sequence of Serine/threonine-protein kinase 10 (Homo sapiens) (O94804 whole entry, looked up): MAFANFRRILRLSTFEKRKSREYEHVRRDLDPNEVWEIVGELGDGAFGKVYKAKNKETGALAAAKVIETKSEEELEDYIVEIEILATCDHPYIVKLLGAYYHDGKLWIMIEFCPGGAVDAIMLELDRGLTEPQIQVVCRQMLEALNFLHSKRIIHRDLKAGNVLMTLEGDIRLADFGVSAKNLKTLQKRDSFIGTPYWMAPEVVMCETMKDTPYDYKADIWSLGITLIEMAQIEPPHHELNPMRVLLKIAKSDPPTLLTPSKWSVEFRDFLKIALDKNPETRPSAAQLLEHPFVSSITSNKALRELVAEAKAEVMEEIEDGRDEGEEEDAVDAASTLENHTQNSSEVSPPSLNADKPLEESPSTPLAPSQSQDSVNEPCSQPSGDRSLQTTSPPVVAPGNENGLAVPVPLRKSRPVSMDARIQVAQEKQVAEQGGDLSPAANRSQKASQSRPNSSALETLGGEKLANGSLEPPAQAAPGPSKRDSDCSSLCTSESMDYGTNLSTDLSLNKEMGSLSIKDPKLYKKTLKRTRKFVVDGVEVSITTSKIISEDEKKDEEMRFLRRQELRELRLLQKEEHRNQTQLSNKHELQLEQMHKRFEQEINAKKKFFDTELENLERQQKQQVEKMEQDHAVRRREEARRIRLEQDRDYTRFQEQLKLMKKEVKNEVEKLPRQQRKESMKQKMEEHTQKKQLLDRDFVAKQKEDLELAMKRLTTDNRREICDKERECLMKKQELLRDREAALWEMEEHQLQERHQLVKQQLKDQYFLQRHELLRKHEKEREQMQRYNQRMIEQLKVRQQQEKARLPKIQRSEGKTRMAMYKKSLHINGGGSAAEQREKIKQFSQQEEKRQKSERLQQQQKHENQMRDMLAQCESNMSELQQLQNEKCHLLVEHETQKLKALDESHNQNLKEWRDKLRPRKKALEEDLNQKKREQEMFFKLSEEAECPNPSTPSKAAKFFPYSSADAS

[17] = target: Serine/threonine-protein kinase 10 (Homo sapiens) (UniProt O94804); conditions: at 1 µM
[18] = target: T5, Mitogen-activated protein kinase kinase kinase kinase 2 (Homo sapiens) (UniProt Q12851); conditions: at 0.1 µM
T5 sequence (whole entry): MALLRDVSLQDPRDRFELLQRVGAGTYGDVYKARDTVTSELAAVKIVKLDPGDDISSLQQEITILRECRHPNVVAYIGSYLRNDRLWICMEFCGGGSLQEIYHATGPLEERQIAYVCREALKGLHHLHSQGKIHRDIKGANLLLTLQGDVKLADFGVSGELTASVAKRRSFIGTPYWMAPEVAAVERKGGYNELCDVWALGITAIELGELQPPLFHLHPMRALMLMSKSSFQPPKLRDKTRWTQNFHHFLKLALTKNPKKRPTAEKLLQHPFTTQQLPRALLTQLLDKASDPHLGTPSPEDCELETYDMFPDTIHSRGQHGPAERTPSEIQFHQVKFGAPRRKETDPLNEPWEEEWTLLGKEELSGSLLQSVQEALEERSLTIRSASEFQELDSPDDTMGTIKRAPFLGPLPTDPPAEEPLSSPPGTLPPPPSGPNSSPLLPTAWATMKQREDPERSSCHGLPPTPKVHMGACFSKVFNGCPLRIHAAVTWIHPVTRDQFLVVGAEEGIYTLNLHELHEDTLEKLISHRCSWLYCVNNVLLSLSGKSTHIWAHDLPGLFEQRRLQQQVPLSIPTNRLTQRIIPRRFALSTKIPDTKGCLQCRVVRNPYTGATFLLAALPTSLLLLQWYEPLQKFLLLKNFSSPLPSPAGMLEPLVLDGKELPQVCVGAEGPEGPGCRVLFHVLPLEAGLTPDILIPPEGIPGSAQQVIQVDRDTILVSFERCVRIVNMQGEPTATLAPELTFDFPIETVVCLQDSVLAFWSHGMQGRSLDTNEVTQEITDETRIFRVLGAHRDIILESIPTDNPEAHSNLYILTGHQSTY

[19] = target: T5, Mitogen-activated protein kinase kinase kinase kinase 2 (Homo sapiens); conditions: at 1 µM
[20] = target: Mitogen-activated protein kinase kinase kinase kinase 4 (Homo sapiens) (UniProt O95819); conditions: at 0.1 µM
Sequence of Mitogen-activated protein kinase kinase kinase kinase 4 (Homo sapiens) (O95819 2-1239 limits assumed): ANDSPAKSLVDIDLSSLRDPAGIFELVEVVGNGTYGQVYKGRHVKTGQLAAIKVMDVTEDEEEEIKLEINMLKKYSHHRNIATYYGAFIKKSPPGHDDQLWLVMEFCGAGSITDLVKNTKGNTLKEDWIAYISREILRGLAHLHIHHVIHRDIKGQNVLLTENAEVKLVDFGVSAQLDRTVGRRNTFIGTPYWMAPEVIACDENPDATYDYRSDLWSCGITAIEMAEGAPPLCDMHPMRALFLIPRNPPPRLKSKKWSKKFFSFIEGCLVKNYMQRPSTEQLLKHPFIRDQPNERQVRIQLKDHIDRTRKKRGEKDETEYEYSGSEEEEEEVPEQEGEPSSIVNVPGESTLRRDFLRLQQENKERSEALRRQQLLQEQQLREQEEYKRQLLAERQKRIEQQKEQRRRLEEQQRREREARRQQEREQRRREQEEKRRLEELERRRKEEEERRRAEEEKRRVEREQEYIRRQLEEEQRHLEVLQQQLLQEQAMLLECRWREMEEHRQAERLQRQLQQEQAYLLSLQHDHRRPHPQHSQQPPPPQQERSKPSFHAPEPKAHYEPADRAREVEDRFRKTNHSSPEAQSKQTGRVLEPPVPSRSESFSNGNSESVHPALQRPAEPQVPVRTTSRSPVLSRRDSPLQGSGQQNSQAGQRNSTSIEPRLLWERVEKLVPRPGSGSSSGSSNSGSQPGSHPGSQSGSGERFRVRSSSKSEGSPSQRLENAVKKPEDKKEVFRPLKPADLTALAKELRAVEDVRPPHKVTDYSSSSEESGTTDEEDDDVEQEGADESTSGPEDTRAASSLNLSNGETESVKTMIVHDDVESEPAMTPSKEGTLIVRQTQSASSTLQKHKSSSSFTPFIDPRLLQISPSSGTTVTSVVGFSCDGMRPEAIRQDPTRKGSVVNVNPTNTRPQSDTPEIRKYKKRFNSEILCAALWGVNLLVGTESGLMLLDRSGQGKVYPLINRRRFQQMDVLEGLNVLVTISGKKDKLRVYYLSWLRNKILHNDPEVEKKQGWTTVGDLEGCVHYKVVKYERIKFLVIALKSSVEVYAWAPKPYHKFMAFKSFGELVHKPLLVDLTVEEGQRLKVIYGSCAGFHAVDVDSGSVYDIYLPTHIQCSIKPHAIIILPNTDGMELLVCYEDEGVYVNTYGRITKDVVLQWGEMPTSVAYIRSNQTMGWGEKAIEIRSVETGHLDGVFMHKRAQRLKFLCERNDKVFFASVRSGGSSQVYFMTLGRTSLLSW

Sequence of High affinity nerve growth factor receptor (Homo sapiens) (P04629 33-796 limits assumed): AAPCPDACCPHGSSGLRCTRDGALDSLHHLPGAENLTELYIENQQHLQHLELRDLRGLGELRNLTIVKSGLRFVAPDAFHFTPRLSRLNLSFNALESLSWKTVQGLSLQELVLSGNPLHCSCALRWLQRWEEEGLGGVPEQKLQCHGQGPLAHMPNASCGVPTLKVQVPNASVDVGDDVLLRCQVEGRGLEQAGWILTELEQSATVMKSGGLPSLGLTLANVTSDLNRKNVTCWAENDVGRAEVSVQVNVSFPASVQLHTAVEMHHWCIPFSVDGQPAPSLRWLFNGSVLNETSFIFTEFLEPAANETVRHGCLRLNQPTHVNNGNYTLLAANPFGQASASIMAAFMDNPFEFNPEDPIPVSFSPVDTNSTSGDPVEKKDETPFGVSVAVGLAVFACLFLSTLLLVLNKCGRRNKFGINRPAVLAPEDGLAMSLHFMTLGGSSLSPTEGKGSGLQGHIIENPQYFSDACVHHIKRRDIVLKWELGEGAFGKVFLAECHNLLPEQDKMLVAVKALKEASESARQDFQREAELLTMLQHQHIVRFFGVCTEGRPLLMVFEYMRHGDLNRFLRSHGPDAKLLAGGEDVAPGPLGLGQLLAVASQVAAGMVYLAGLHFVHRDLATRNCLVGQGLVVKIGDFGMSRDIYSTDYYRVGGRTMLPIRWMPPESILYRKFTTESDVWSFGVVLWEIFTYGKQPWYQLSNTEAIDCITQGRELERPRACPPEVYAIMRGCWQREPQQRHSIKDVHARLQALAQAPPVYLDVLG
Sequence of BDNF/NT-3 growth factors receptor (Homo sapiens) (Q16620 32-822 limits assumed): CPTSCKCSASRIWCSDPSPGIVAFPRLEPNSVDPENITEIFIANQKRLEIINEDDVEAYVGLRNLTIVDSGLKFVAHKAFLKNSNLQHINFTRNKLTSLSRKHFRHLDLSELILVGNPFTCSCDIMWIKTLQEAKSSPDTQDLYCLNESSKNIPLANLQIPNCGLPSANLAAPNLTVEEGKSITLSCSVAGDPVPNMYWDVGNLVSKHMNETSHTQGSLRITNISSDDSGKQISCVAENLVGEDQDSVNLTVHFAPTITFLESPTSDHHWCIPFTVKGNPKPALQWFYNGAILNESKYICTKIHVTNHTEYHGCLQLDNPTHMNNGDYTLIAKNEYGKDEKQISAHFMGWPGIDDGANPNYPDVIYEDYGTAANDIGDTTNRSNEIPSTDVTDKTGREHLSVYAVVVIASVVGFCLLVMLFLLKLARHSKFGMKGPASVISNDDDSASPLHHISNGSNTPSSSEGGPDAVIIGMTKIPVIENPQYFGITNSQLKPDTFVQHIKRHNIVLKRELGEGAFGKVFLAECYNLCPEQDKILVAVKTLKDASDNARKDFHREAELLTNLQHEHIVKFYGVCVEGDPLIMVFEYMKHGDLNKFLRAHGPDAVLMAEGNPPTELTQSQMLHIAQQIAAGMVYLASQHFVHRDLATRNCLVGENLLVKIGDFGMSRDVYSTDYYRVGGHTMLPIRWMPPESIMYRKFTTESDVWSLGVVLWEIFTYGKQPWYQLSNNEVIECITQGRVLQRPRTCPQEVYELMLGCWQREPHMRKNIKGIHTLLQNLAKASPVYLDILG

Row | SMILES | inhibition [1] | inhibition [2] | inhibition [3] | inhibition [4] | inhibition [5] | inhibition [6] | inhibition [7] | inhibition [8] | inhibition [9] | inhibition [10] | inhibition [11] | inhibition [12] | inhibition [13] | inhibition [14] | inhibition [15] | inhibition [16] | inhibition [17] | inhibition [18] | inhibition [19] | inhibition [20]
1 | COc1ccc(C2=C(N3CCc4ccccc43)C(=O)NC2=O)cc1 | 3.66% | 3.2% | 2.97% | 3.23% | 3.14% | 3.28% | 4.15% | -3.26% | 5.34% | 1.27% | 12.5% | 0.57% | 5.83% | 1.68% | -3.65% | 4.19% | 10.4% | 0.85% | 4.95% | 6.97%
2 | NC(=O)c1cc(-c2ccc(F)cc2)cc(-c2ccncc2)c1N | -0.4% | 3.69% | 3.15% | 3.87% | 2.92% | 3.85% | 12.4% | -2.58% | 11.4% | 3.42% | 4.02% | 2.72% | 3.54% | -0.44% | -4.53% | 6.15% | 5.86% | 0.12% | 2.33% | 4.49%
3 | CN(C)c1ccc2c(c1)/C(=C/Nc1ccc(S(N)(=O)=O)cc1)C(=O)N2 | 46.2% | 15.4% | 65.2% | 21% | 73.1% | 3.16% | 4.14% | 1.02% | 12.5% | 6.26% | 50.7% | 4.95% | 30.4% | 17.9% | 48% | 3% | 18.1% | 5.66% | 29.9% | 23.9%
4 | Fc1ccc(-c2ncn(C3CCNCC3)c2-c2ccnc(Oc3ccc(Oc4ccccc4)cc3)n2)cc1 | 5.66% | 2.54% | 2.27% | 2.44% | 1.66% | 8.91% | 5.95% | -1.07% | 7.56% | 2.89% | 0.96% | 4.04% | 3.66% | 0.06% | 0.55% | 5.52% | 6.96% | 2.54% | 9.5% | 4.44%
5 | CCc1ccc(Oc2nccc(-c3c(-c4ccc(F)cc4)ncn3C3CCNCC3)n2)cc1 | 3.03% | 1.6% | 2.36% | 1.82% | 3.29% | 6.85% | 4.56% | 1.68% | 4.86% | 3.7% | 2.66% | 3.48% | 2.75% | 1.29% | 3.88% | 4.86% | 8.03% | 1.71% | 15.4% | 2.58%
6 | Fc1ccc(-c2ncn(CCCN3CCOCC3)c2-c2ccncc2)cc1 | -2.74% | -0.51% | -1.43% | -0.42% | -2.77% | 1.42% | 2% | 1.6% | 5.54% | -0.48% | 3.87% | 0.52% | 5.52% | -0.04% | 10.1% | 1.1% | 3.83% | 2.31% | 1.14% | 2.27%
7 | Cc1ccc(C(=O)NC2CCC2)cc1-c1ccc(C(=O)NCC2CC2)cc1 | 3.19% | 1.02% | 1.56% | 2.08% | 1.92% | 2.58% | 3.4% | -0.8% | 9.27% | 2.11% | 7.83% | 0.48% | 5.72% | 0.47% | 7.37% | 2.19% | 6.8% | 0.91% | 0.04% | 3.19%
8 | CS(=O)(=O)CCNCc1cc(-c2cc3c(Nc4ccc(OCc5cccc(F)c5)c(Cl)c4)ncnc3s2)cs1 | 7.01% | 3.47% | 5.03% | 5.13% | 3.52% | 7.43% | 6.57% | -4.26% | 9.22% | 4.18% | 4.87% | 5.13% | 9.34% | 3.65% | 8.71% | 9.33% | 12.9% | 0.39% | 3.81% | 4.31%
9 | O=C(Nc1n[nH]c2cc(-c3cc(F)ccc3F)ccc12)C1CC1 | 8.4% | 3.77% | 8.07% | 3.77% | 14% | 2.25% | 0.99% | -1% | 9.7% | 2.63% | 18.1% | 2.4% | 6.93% | 0.12% | 8.07% | 4.84% | 13.1% | 0.39% | 5.06% | 16.4%
10 | CCS(=O)(=O)c1ccc(OC)c(Nc2ncc(-c3cccc(-c4ccccc4F)c3)o2)c1 | 26% | 7.74% | 39.2% | 7.3% | 39.5% | 5.11% | 31.2% | 1.51% | 3.52% | 0.79% | 15% | 3.23% | 3.48% | 0.45% | -0.17% | 2.05% | 15.4% | 1.69% | 2.38% | 2.34%
11 | Fc1ccc(-c2ncn(C3CCNCC3)c2-c2ccnc(Oc3ccc(F)c(F)c3)n2)cc1 | 3.11% | 3.23% | 3.93% | 2.87% | 4.23% | -5.36% | 0.03% | -3.58% | 14% | -0.65% | -0.3% | -1.34% | 1.81% | -2.62% | 4.92% | 4.63% | 8.33% | 1.35% | 3.76% | 9.16%
12 | O=C(Nc1n[nH]c2nc(-c3ccco3)ccc12)C1CC1 | 3.29% | 0.95% | 2.36% | 1.6% | 5.42% | 2.21% | 2.84% | -1.75% | -0.72% | 2.22% | 11.4% | 1.7% | 8.39% | 1.88% | 7.39% | 4.1% | 9.62% | 0.49% | 4.84% | 4.17%
13 | Cc1ccc(C(=O)NC(C)C)cc1-c1ccc(C(=O)NCC2CC2)cc1 | 0.4% | -1.41% | 0.73% | 0.1% | 1.79% | -1.45% | -1.03% | 1.94% | -5.81% | -3.2% | -2.53% | -0.47% | 2.24% | -0.96% | 1.27% | -2.21% | -5.65% | -0.39% | 1.59% | -2.82%
